This is a sample that favours compounds with a hit; in the whole collection about 6.6% have one here.
Beta apoptosis: blocks beta cell apoptosis; INS-1E cytokine-induced death, ATP luminescence, 48 h; percent of positive-control rescue, neutral wells zero; actives 0.8% (n = 300,000); protection from apoptosis, % (concentration not given with the values); AID 435005;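 active means Every replicate reaches about 75%, or at least half do and their mean reaches it too, limit read from the data; inconclusive means At least half of replicates reach the limit but their mean does not; inactive means Under half of replicates reach the limit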;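 further: 0% = cytokine-treated negative control wells and 100% = positive control rescue; higher means more ATP so stronger rescue from cytokine killing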
NR3A LBD binder: modulators (binders) of human NR3A ligand-binding domain; NR3A LBD differential scanning fluorimetry, Tm shift; 0% = protein alone, 100% = glycine-bound protein; Tm shift relative to glycine control, % at 25 µM; actives 2.5% (n = 340,000); AID 1259313;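 active means melting temperature shift of at least 10% of the positive control shift, at one fixed dose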
Gli-Sufu antag: antagonists of Gli-Sufu signaling | Sufu-KO-LIGHT fibroblasts, Gli luciferase reporter luminescence | inhibition, % at 5 µM | actives 0.74% (n = 340,000);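 active means inhibition above about 55%, limit read from the data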;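 further: 0% = DMSO-treated cells and 100% = wells with medium but no cells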
MPTP inh: permeability transition pore inhibition | actives 1.4% (n = 360,000) | inhibition, % at 10 µM | isolated mouse mitochondria, Ca2+ swelling absorbance, 30 min;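 active means inhibition of 50% or more, scaled per plate between neutral and stimulator controls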;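 further: 0% = DMSO wells given calcium and 100% = 1 mM EGTA wells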
Mdm2-MdmX inh: disrupts the human Mdm2-MdmX interaction | O15151+Q00987 | SaOS-2 split-luciferase Mdm2/MdmX complementation, luminescence | inhibition, % at 8 µM | actives 3% (n = 330,000);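 active means inhibition of at least 50% at 8 µM in the primary screen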
Target sequence (O15151 whole entry, looked up): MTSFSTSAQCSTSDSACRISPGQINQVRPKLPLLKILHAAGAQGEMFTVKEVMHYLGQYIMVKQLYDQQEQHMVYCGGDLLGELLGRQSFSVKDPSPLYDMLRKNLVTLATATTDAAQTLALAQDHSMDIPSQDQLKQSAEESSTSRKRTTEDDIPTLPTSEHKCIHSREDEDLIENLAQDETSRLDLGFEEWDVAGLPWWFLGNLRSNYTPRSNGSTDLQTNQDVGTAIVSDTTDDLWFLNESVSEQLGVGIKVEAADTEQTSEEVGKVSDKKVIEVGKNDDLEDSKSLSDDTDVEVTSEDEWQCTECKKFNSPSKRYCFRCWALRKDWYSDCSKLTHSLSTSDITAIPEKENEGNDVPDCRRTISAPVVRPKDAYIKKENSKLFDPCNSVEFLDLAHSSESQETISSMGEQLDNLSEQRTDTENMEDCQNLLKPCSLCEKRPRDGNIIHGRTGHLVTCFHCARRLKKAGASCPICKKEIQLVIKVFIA
Target sequence (Q00987 whole entry, looked up): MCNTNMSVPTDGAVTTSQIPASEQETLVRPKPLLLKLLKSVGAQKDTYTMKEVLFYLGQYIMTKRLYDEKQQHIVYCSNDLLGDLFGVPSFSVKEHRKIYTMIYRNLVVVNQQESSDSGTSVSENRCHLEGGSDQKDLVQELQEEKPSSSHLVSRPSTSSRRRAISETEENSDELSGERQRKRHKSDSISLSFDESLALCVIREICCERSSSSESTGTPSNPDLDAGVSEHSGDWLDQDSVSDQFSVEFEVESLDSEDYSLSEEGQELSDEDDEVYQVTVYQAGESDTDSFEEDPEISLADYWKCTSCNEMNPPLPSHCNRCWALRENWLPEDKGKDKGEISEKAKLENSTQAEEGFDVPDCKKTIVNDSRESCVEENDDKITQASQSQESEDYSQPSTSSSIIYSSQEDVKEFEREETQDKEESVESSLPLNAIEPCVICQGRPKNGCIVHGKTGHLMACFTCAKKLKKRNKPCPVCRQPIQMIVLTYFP
CSC inhib: blocks cancer stem cells; cancer stem cell-like cells viability, luminescence; inhibition, % at 7.5 µM; actives 1.1% (n = 300,000); AID 2717; in the data active means inhibition above about 75%; inconclusive means no clear call, values can overlap the other calls; tested in HMLE shEcad cells
Rh123 counter: Rhodamine 123 counter-screen of mitochondrial pore hits; inhibition, % at 10 µM; isolated mitochondria, membrane potential, Rhodamine 123 fluorescence; shares compounds with MPTP inh; actives 78% (n = 5,000); in the data active means inhibition above about 22%;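 further: 0% = DMSO vehicle and 100% = positive control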
MPTP abs DR: MPTP inhibition, dose response swelling confirmation. shares compounds with MPTP inh. AID 651561. IC50, µM. actives 58% (n = 780). isolated mitochondria swelling, absorbance; in the data active means IC50 below about 20 µM
MPTP cs DR: counter-screen for mitochondrial permeability transition pore inhibitors, dose response. isolated mitochondria counterscreen, fluorescence read-out. IC50, µM. shares compounds with MPTP inh. actives 49% (n = 780); in the data active means IC50 below about 80 µM
The depositor's hits bear a star; i = inactive; ? = inconclusive; . = no result given; + = active, no number.

SMILES | Beta apoptosis | NR3A LBD binder | Gli-Sufu antag | MPTP inh | Mdm2-MdmX inh | CSC inhib | Rh123 counter | others
COC(=O)c1cc(=O)nc2sccn12 | -3 | 2 | -4 | -5 | 19 | -1 | .
CC(C)(C)c1ccc(OCC(=O)Nc2ccncc2)c(Br)c1 | . | -1 | -1 | 108* | 39 | 72 | 88*
O=C(O)CNS(=O)(=O)c1c(Cl)cccc1Cl | -2 | -2 | 31 | -1 | 1 | -15 | .
CN1CCN(C(=O)CCN2C(=O)/C(=C\c3ccc(F)cc3)SC2=S)CC1 | 1 | -1 | -1 | 0 | 25 | 11 | .
O=c1c2c(nc3c(-c4cccc(Br)c4)c[nH]n13)CCCC2 | 26 | 0 | 33 | 58* | 32 | 11 | 73*
O=c1[nH]c2ccc(NC(=S)Nc3ccc(Cl)cc3)cc2[nH]1 | -1 | 3 | -10 | 56* | -10 | -6 | 103*
O=C(Nc1ccc(N2CCCC2)c(Cl)c1)c1ccc([N+](=O)[O-])cc1 | 8 | 1 | -25 | 76* | 12 | 11 | 76*
Nc1ccc(C(=O)N/N=C/c2cn(Cc3ccccc3)c3ccccc23)cc1 | 2 | 6 | -5 | 0 | 14 | 3 | .
COc1ccc(NC(=O)Cn2c(C)cc(=O)c3ccccc32)cc1 | 1 | 0 | 46 | 61* | 35 | -3 | 41*
COc1cc(/C=C/C(=O)O[C@H]2[C@H](O[C@@H]3O[C@@H](C)[C@H](O)[C@@H](O)[C@H]3O)[C@@H](O)[C@H](OCCc3ccc(O)c(OC)c3)O[C@@H]2CO)ccc1O | . | -2 | -12 | -1 | 17 | . | .
CCC(CO)Nc1ccn2nc(-c3cccc(Cl)c3)cc2n1 (stereo not drawn) | . | . | . | 1 | . | . | .
COc1ccc(-c2[nH]c(-c3ccc(SC)cc3)nc2SCC(=O)Nc2nccs2)cc1 | -3 | 6 | 10 | 68* | 0 | 41 | 49*
CC1(C)C(=O)OC(c2cc(Br)ccc2O)C(C)(C)C1=O (stereo not drawn) | -6 | -13 | -1 | 82* | -13 | -14 | 89*
COc1ccc(C(=O)Nc2nc(CC(=O)NCc3c(F)cccc3F)cs2)cc1 | . | . | . | 0 | . | . | .
Cc1ccc(C2NC(=O)NC3=C2CCc2ccccc23)cc1 (stereo not drawn) | -4 | 1 | -2 | 3 | 8 | -2 | .
Cc1cc(/C(N)=N/OC(=O)Nc2cccc(C(F)(F)F)c2)no1 | -2 | 0 | 4 | 72* | 18 | 3 | 88*
CCCC(=O)C1=C(O)C(C(=O)OC)C(C)(C)CC1=NCCc1ccccc1 (stereo not drawn) | -4 | 1 | -4 | 1 | 16 | -9 | .
Cc1ccc(/C=C\c2nccc3c2[nH]c2ccccc23)cc1 | 5 | 14* | -33 | 75* | 24 | 83* | 61*
O=C(CCNC(=O)c1ccc(Br)cc1)NCc1cccnc1 | 2 | 0 | -4 | -1 | -3 | . | .
OC(CSc1nnnn1-c1ccccc1)Cn1c2ccccc2c2ccccc21 (stereo not drawn) | . | . | . | 2 | . | . | .
S=C(NCc1cccs1)Nc1cccc(Cl)c1 | -5 | 2 | 0 | 91* | 4 | 10 | 98*
CC(=O)NC(=S)Nc1sc2c(c1C#N)CCCCC2 | . | -3 | -49 | 84* | . | . | 77*
COc1cc(CNC2CCCC2)cc(Cl)c1OCc1ccc(F)cc1 | 18 | -3 | -2 | 15 | 48 | -5 | .
O=C(Cc1ccccc1)N[C@@H]1c2ccccc2CC[C@@H]1OCc1ccccc1 | . | 0 | -8 | 1 | -13 | . | .
CN(Cc1cc(Cl)cc(Cl)c1O)Cc1c(O)ccc2ccccc12 | . | 10 | 0 | 89* | . | . | 85*
SMILES | Beta apoptosis | NR3A LBD binder | Gli-Sufu antag | MPTP inh | Mdm2-MdmX inh | CSC inhib | Rh123 counter | others
Cc1ccc(C(=O)N2CCCC2)cc1S(=O)(=O)N1CCOCC1 | -3 | 0 | -12 | -1 | -1 | -5 | .
CN1CCN(c2ccc(Cl)cc2NC(=O)c2ccc([N+](=O)[O-])cc2)CC1 | 3 | -2 | 3 | 0 | 14 | 0 | .
Nc1nn(-c2ccccc2)c(N)c1N=Nc1ccccc1F | 3 | -2 | -107 | -10 | -108 | 63 | .
Cc1ccc(NC(=O)c2cc3cccc([N+](=O)[O-])c3[nH]2)cc1 | -9 | 33* | -72 | 64* | -131 | 4 | 61*
O=[N+]([O-])c1ccc2c(c1N1CCCCC1)=NC1(CCCCC1)[N+]=2[O-] | -5 | -2 | -2 | 58* | 3 | -10 | 36*
Cc1csc2c(N3CCN(C(=O)Nc4ccccc4)CC3)ncnc12 | -3 | 2 | 16 | 54* | 6 | 7 | 24*
CCOC(=O)c1c(NC(=O)Cc2ccccc2)sc2c1CC(C)(C)NC2(C)C | -11 | -1 | 6 | 71* | 36 | 11 | -4 | MPTP abs DR=i;MPTP cs DR=>80
Cc1cccc(NS(=O)(=O)c2ccc3[nH]c(=O)[nH]c3c2)c1C | 2 | 0 | 32 | 0 | -16 | -4 | .
Cn1c(N=Nc2ccc(N3CCOCC3)cc2)[n+](C)c2ccccc21 | . | -5 | -2 | 81* | . | . | 25*
COCc1cc(=O)[nH]c(/N=C(\N)Nc2cccc(C)c2)n1 | 5 | -3 | 3 | -1 | 31 | -3 | .
CCCn1nc(C(=O)NCC2COc3ccccc3O2)c2ccccc2c1=O (stereo not drawn) | 4 | 4 | 6 | 0 | -13 | . | .
O=C(/C=C/c1cccc([N+](=O)[O-])c1)NCCSCc1cccc(Cl)c1 | 2 | 2 | -2 | 63* | 18 | 15 | 56*
Cc1ccc2[nH]c3c(c2c1)CCCC3NCCO (stereo not drawn) | -6 | 5 | -1 | 3 | 17 | 0 | .
CC(C)N(CCNC(=O)C1CCCN(c2ncnc3c2nc2n3CCCCC2)C1)Cc1ccccc1 (stereo not drawn) | -1 | -1 | 23 | -1 | 11 | -5 | .
CN(C)CCNC(=O)C(=O)NCC1OCCN1S(=O)(=O)c1ccc([N+](=O)[O-])cc1 (stereo not drawn) | -2 | -1 | -2 | -1 | -17 | 16 | .
CCCOc1ccc(F)cc1-c1cc(C(=O)NCc2cccs2)[nH]n1 | . | . | . | 1 | . | . | .
Cc1csc(NC(=O)Nc2ccc(Cl)cc2)n1 | 2 | 21* | 4 | 74* | -19 | 1 | 69*
O=C(c1cc(-c2ccccc2)nn1-c1ccccc1)N1CCN(S(=O)(=O)c2ccc(F)cc2)CC1 | 10 | 1 | 7 | 0 | 48 | 61 | .
NC(=O)C1CC(=O)N(c2ccc(OCc3ccc(Cl)cc3)cc2)C1 (stereo not drawn) | -1 | -1 | -12 | 2 | -69 | 0 | .
Cc1ccc(NS(=O)(=O)c2ccc(C3CCCCC3)cc2)cc1 | 43 | 3 | 6 | 73* | 24 | 10 | 78*
Cc1ccc(C)c(OCC(=O)Nc2nc3ccc([N+](=O)[O-])cc3s2)c1C | 4 | -2 | 8 | 76* | 24 | 15 | 56*

From PubChem BioAssay
